We go through 25 molecules from PubChem BioAssay.

Values joined by “and” are separate entries in the source; they are usually repeats but may differ in a detail not shown here. Identical values can stand only once. Active and inactive are the calls of the source.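 How the source made its calls, unless noted: active means compounds whose cell count with miR-34 switched on is under 0.7 times the count with it off; inactive means the rest.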

Assay [1] is described as follows: sensitizers of A549 cells to miR-34 induction, primary screen, imaging, A549 dox-inducible miR-34, nuclei and caspase counts (AID 1347080). Further: test concentration not given here. To be noted: A549 miR-34 inducible, Hoechst nuclei count, 48 h.
Assay [2] is described as follows: viability rescue of complex I mutant cybrids, primary screen, cell-based, galactose medium, ATP luminescence (AID 1645843;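 active means z-score of at least 1.8 in each of two replicates, scored against plate mean and spread of sample wells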;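 further: positive z means more ATP and so rescue of galactose-driven cybrid death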). To be noted: complex I mutant cybrid cells, 72 h, stronger effect = higher value.
[3] abbreviates: stronger effect = lower value, cell number ratio, induced over uninduced.
[4] abbreviates: measured here: relative caspase fold change +Dox/-Dox.
Setting [5] is: measured here: total cells with miR-34 induction, stronger effect = lower value.
[6] abbreviates: measured here: total cells without miR-34 induction.

For `OCC1OC(n2cnc3c(NC4CCCC4O)ncnc32)C(O)C1O` (stereo not given), the fold change was 0.907 (inactive) in assay [1] (setting [3]) and 0.906 in assay [1] (setting [4]). For the same molecule, the cell count in assay [1] (setting [5]) stood at 9400; in assay [1] (setting [6]), 10400. In assay [2], the z-score is 0.73 (inactive).
As for `COc1ccc2c3c1OC1CC(O)C=C[C@@]31CCN(C)C2` (stereo not given in full), the fold change in assay [1] (setting [3]) is 0.977 (inactive); in assay [1] (setting [4]), 1.4. Besides, the cell count in assay [1] (setting [5]) is 9660; in assay [1] (setting [6]), 9890. In assay [2], the z-score was 0.92 (inactive).
As for `CC1CC2C3CC(F)C4=CC(=O)C(Cl)=C[C@]4(C)[C@@]3(F)C(O)C[C@]2(C)[C@@]1(O)C(=O)CO` (stereo not given in full), the fold change in assay [1] (setting [3]) is 0.952 (inactive); in assay [1] (setting [4]), 1.63. The cell count is 6600 in assay [1] (setting [5]) and 6930 in assay [1] (setting [6]). Besides, the z-score in assay [2] was 0.895 (inactive).
With `CCC1OC(=O)C(C)C(=O)C(C)C(OC2OC(C)CC(N(C)C)C2O)[C@](C)(OC)CC(C)C(=O)C(C)C2N(CCCCn3cnc(-c4cccnc4)c3)C(=O)O[C@]12C` (stereo not given in full), the fold change is 0.904 (inactive) in assay [1] (setting [3]) and 0.557 in assay [1] (setting [4]). The cell count is 7630 in assay [1] (setting [5]) and 8440 in assay [1] (setting [6]). Also, the z-score in assay [2] was 0 (inactive).
Take `COc1cccc2c1C(=O)c1c(O)c3c(c(O)c1C2=O)C[C@@](O)(C(=O)CO)CC3OC1CC(N)C(O)C(C)O1` (stereo not given in full): the fold change in assay [1] (setting [3]) is 0.969 (inactive) and 1 (inactive); in assay [1] (setting [4]), 0.932 and 0.974. The cell count in assay [1] (setting [5]) is 1960 and 2320; in assay [1] (setting [6]), 2030 and 2320. In addition, the z-score in assay [2] was -1.87 (inactive) and -1.86 (inactive).
As for `C[C@]12CC(O)C3C(CCC4=CC(=O)CC[C@@]43C)C1CCC2C(=O)CO` (stereo not given in full), the values for the fold change in assay [1] (setting [3]) and in assay [1] (setting [4]) were 0.859 (inactive) and 2.3, respectively. The cell count came out at 7080 in assay [1] (setting [5]) and 8240 in assay [1] (setting [6]). In assay [2], the z-score is 0.21 (inactive).
For `CC(=O)OC1CC2CCC3C(CC[C@@]4(C)C3CC([N+]3(C)CCCCC3)C4OC(C)=O)[C@@]2(C)CC1N1CCCCC1` (stereo not given in full), the figures for the fold change in assay [1] (setting [3]) and in assay [1] (setting [4]) were 0.934 (inactive) and 1.76, respectively. Further, the cell count in assay [1] (setting [5]) was determined as 9160; in assay [1] (setting [6]), 9800. The z-score in assay [2] is 0.43 (inactive).
`O=C(OC1CC2CC3CC(C1)N2CC3=O)c1c[nH]c2ccccc12` (stereo not given): the fold change in assay [1] (setting [3]) is 0.871 (inactive); in assay [1] (setting [4]), 2.24. Besides, the cell count amounted to 8970 in assay [1] (setting [5]) and 10300 in assay [1] (setting [6]). For the same molecule, the z-score in assay [2] was 0.88 (inactive).
For `COc1ccc(CCCOc2cc(CCn3ccnc3)ccc2OC)cc1` the same measures were 1.41 (inactive), 0.402, 3260, 2300 and -1.33 (inactive).
With `C[C@]12CCC3c4ccc(O)cc4CCC3C1CCC2O` (stereo not given in full), the fold change in assay [1] (setting [3]) was 1.11 (inactive); in assay [1] (setting [4]), 1.15. Moreover, the values for the cell count in assay [1] (setting [5]) and in assay [1] (setting [6]) were 6850 and 6160, respectively. Further, in assay [2], the z-score was 0.465 (inactive).
With `O=c1cnn(C2OC(CO)C(O)C2O)c(=O)[nH]1` (stereo not given), the figures for the fold change in assay [1] (setting [3]) and in assay [1] (setting [4]) were 1.77 (inactive) and 0.641, respectively. The cell count in assay [1] (setting [5]) is 1880; in assay [1] (setting [6]), 1060. Besides, the z-score in assay [2] was -0.74 (inactive).
For `CC(C)(C)NC(=O)C1CC2CCCCC2CN1CC(O)C(Cc1ccccc1)NC(=O)C(CC(N)=O)NC(=O)c1ccc2ccccc2n1` (stereo not given), the values for the fold change in assay [1] (setting [3]) and in assay [1] (setting [4]) were 1.12 (inactive) and 1.27, respectively. Also, the values for the cell count in assay [1] (setting [5]) and in assay [1] (setting [6]) were 4860 and 4350, respectively. Besides, in assay [2], the z-score is -1.52 (inactive).
As to `CC[C@]1(O)CC2CN(CCc3c([nH]c4ccccc34)[C@@](C(=O)OC)(c3cc4c(cc3OC)N(C)C3[C@@](O)(C(N)=O)C(O)[C@]5(CC)C=CCN6CC[C@]43C65)C2)C1` (stereo not given in full), the fold change in assay [1] (setting [3]) was 0.722 (inactive); in assay [1] (setting [4]), 1.09. Besides, the cell count in assay [1] (setting [5]) came to 1070; in assay [1] (setting [6]) it was 1480. The z-score in assay [2] was -1.19 (inactive).
With `COC1OC2O[C@@]3(C)CCC4C(C)CCC(C1C)[C@@]24OO3` (stereo not given in full), the fold change in assay [1] (setting [3]) is 0.961 (inactive); in assay [1] (setting [4]), 0.771. Further, the cell count in assay [1] (setting [5]) is 9270; in assay [1] (setting [6]), 9650. In addition, in assay [2], the z-score was -0.035 (inactive).
In the case of `CCC(=O)O[C@]1(C(=O)SCF)C(C)CC2C3CC(F)C4=CC(=O)C=C[C@]4(C)[C@@]3(F)C(O)C[C@@]21C` (stereo not given in full), the fold change was 0.897 (inactive) in assay [1] (setting [3]) and 1.65 in assay [1] (setting [4]). For the same molecule, the cell count was determined as 6980 in assay [1] (setting [5]) and 7780 in assay [1] (setting [6]). Further, the z-score in assay [2] was 1.79 (inactive).
As to `COc1cc(C=Cc2ccc(O)cc2)cc(OC)c1`, the results for the fold change in assay [1] (setting [3]) and in assay [1] (setting [4]) were 0.943 (inactive) and 1.26, respectively. In addition, the figures for the cell count in assay [1] (setting [5]) and in assay [1] (setting [6]) were 6760 and 7170, respectively. In assay [2], the z-score is -1.52 (inactive).
On to `CC(C)CC(NC(=O)C(COC(C)(C)C)NC(=O)C(Cc1ccc(O)cc1)NC(=O)C(CO)NC(=O)C(Cc1c[nH]c2ccccc12)NC(=O)C(Cc1cnc[nH]1)NC(=O)C1CCC(=O)N1)C(=O)NC(CCCN=C(N)N)C(=O)N1CCCC1C(=O)NNC(N)=O` (stereo not given), for which the fold change in assay [1] (setting [3]) is 1.04 (inactive); in assay [1] (setting [4]) it was 1.1. The cell count in assay [1] (setting [5]) came out at 7490; in assay [1] (setting [6]), 7190. Besides, the z-score in assay [2] was 0.385 (inactive).
On to `C#C[C@]1(O)CCC2C3C(C)CC4=C(CCC(=O)C4)C3CC[C@@]21C` (stereo not given in full), for which the fold change was 0.909 (inactive) in assay [1] (setting [3]) and 1.5 in assay [1] (setting [4]). The cell count in assay [1] (setting [5]) amounted to 8730; in assay [1] (setting [6]), 9600. Further, in assay [2], the z-score is -0.655 (inactive).
`Nc1ncnc2c1ncn2C1OC(CO)CC1O` (stereo not given): the fold change is 0.896 (inactive) in assay [1] (setting [3]) and 2.91 in assay [1] (setting [4]). Further, the cell count was found to be 8910 in assay [1] (setting [5]) and 9950 in assay [1] (setting [6]). Besides, the z-score in assay [2] was -0.825 (inactive).
With `CCCCC(=O)N(Cc1ccc(-c2ccccc2-c2nn[nH]n2)cc1)C(C(=O)O)C(C)C` (stereo not given), the fold change was 0.925 (inactive) in assay [1] (setting [3]) and 1.23 in assay [1] (setting [4]). Further, the cell count was 9560 in assay [1] (setting [5]) and 10300 in assay [1] (setting [6]). Moreover, the z-score in assay [2] was 1.69 (inactive).
Take `CCC1=CC2CN(C1)Cc1c([nH]c3ccccc13)[C@@](C(=O)OC)(c1cc3c(cc1OC)N(C)C1[C@@](O)(C(=O)OC)C(OC(C)=O)[C@]4(CC)C=CCN5CC[C@]31C54)C2` (stereo not given in full): the fold change in assay [1] (setting [3]) is 1.19 (inactive); in assay [1] (setting [4]), 1.47. Moreover, the cell count was determined as 1620 in assay [1] (setting [5]) and 1360 in assay [1] (setting [6]). In addition, the z-score in assay [2] was -1.06 (inactive).
On the same counts, the results for `CC(C)(C)C(O)C=Cc1ccc2c(c1)OCO2` (stereo not given) are 1.46 (inactive), 0.768, 8470, 5780 and -0.12 (inactive).
Turning to `C=C1C(=CC=C2CCC[C@@]3(C)C2CCC3C(C)C=CC(O)C2CC2)CC(O)CC1O` (stereo not given in full), the fold change in assay [1] (setting [3]) was 1.02 (inactive); in assay [1] (setting [4]) it was 1.9. The values for the cell count in assay [1] (setting [5]) and in assay [1] (setting [6]) were 9990 and 9800, respectively. The z-score in assay [2] is -1.44 (inactive).
`CCOC(=O)O[C@]1(C(=O)OCCl)CCC2C3CCC4=CC(=O)C=C[C@]4(C)C3C(O)C[C@@]21C` (stereo not given in full): the values for the fold change in assay [1] (setting [3]) and in assay [1] (setting [4]) were 0.961 (inactive) and 1.35, respectively. Besides, the cell count in assay [1] (setting [5]) stood at 6110; in assay [1] (setting [6]) it was 6360. Also, the z-score in assay [2] was 0.71 (inactive).
As for `CN1CC(=O)N2C(Cc3c([nH]c4ccccc34)C2c2ccc3c(c2)OCO3)C1=O` (stereo not given), the values for the fold change in assay [1] (setting [3]) and in assay [1] (setting [4]) were 0.932 (inactive) and 1.44, respectively. For the same molecule, the cell count in assay [1] (setting [5]) worked out at 6940; in assay [1] (setting [6]), 7450. Also, the z-score in assay [2] was 1.56 (inactive).
